What all share (test): glycan array binding signal (z-score within array); higher = stronger binding
What all share (details): glycan notation: IUPAC condensed, linker removed

The subject of test [1] is Fuc(a1-2)[GalNAc(a1-3)]Gal(b1-3)GlcNAc(b1-3)GalNAc. A digest of the protocol: (§1)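 Glycan array data came from 3228 arrays in the Consortium for Functional Glycomics database, and only arrays with an available protein sequence were kept. Glycan names were put into IUPAC-condensed notation, and columns mapping to the same glycan were averaged. The binding signal is a within-array Z-score, averaged across arrays of one protein sequence run at different concentrations or buffers and across linkers. A negative Z-score can be read as non-binding.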

The subject of test [2] is Fuc(a1-2)[GalNAc(a1-3)]Gal(b1-4)GlcNAc(b1-2)Man(a1-3)[Fuc(a1-2)[GalNAc(a1-3)]Gal(b1-4)GlcNAc(b1-2)Man(a1-6)]Man(b1-4)GlcNAc(b1-4)GlcNAc. A digest of the protocol:
as §1

The subject of test [3] is Fuc(a1-2)[GalNAc(a1-3)]Gal(b1-4)GlcNAc(b1-3)Gal(b1-4)GlcNAc(b1-3)Gal(b1-4)GlcNAc. The procedure, abridged:
as §1

Test [4] deals with Fuc(a1-2)[GalNAc(a1-3)]Gal(b1-3)GlcNAc(b1-6)GalNAc. The procedure, abridged: as §1
In test [5] the test system is Fuc(a1-2)[GalNAc(a1-3)]Gal(b1-3)GlcNAc(b1-2)Man(a1-3)[Fuc(a1-2)[GalNAc(a1-3)]Gal(b1-3)GlcNAc(b1-2)Man(a1-6)]Man(b1-4)GlcNAc(b1-4)GlcNAc. A digest of the protocol:
as §1

In test [6] the test system is Fuc(a1-2)[GalNAc(a1-3)]Gal(b1-4)GlcNAc(b1-2)Man. The procedure, abridged: as §1
In test [7] the test system is Fuc(a1-2)[GalNAc(a1-3)]Gal(b1-4)GlcNAc(b1-6)GalNAc. A digest of the protocol: as §1
For test [8], the system named is Fuc(a1-2)[GalNAc(a1-3)]Gal(b1-3)GlcNAc. The procedure, abridged: as §1
Test [9] deals with Fuc(a1-2)[GalNAc(a1-3)]Gal(b1-4)GlcNAc(b1-3)Gal(b1-4)GlcNAc. The procedure, abridged:
as §1

Test [10] relates to Fuc(a1-2)[GalNAc(a1-3)]Gal(b1-4)GlcNAc(b1-3)GalNAc. A digest of the protocol: as §1

7 substances from the supplement of paper PMC8728848 can be followed below.

The entries come from a sample that favours the strongest signals as a whole.

PILRb (Mus musculus), Q2YSF2, sequence (Q2YSF2 entry or part of it): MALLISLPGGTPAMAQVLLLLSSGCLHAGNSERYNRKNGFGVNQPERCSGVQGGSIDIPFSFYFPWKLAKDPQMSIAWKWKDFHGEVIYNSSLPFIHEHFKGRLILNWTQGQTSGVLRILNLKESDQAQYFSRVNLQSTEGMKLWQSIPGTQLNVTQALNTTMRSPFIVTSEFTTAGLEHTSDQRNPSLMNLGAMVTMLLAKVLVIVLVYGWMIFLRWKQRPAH
CHI3L1 (Homo sapiens), P36222, sequence (P36222 whole entry): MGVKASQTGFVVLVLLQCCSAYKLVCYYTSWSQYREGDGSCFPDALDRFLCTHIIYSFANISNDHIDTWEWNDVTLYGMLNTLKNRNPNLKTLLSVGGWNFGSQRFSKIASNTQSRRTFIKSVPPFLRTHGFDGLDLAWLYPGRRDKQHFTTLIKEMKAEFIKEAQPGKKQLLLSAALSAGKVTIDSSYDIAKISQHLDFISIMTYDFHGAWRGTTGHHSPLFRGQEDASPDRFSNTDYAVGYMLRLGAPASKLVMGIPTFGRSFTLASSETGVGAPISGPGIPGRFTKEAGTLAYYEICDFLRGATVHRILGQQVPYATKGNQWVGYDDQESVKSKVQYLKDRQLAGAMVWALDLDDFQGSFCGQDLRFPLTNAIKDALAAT
6RG (Lolium perenne), B9U140, sequence (B9U140 entry or part of it): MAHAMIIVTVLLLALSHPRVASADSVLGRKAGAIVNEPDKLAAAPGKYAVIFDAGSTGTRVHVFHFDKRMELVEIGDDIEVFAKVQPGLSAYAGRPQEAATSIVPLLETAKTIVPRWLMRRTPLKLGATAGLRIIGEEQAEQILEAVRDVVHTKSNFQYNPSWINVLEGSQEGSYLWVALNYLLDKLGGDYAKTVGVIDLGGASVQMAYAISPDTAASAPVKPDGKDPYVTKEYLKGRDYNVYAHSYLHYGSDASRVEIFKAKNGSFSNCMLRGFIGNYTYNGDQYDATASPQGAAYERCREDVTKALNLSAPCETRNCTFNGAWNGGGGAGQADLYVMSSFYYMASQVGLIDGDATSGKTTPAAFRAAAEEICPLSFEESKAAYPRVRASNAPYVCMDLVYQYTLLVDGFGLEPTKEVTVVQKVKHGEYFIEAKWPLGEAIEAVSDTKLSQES
Aggrecan (Rattus norvegicus), NP_071526, sequence (chain, as listed by the source): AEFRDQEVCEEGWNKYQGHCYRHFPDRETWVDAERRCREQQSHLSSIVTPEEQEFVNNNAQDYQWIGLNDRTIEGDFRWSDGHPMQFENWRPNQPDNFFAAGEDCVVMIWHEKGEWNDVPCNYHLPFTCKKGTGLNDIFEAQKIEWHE
Avaren (Actinomycete K97), sequence (chain, as listed by the source): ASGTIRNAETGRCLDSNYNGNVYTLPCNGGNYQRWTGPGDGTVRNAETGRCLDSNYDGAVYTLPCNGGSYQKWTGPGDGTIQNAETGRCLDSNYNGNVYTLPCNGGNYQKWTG

Turning to PILRb (Mus musculus), Q2YSF2, the results for the “glycan array binding signal (z-score)” value in test [1], in [2] and in test [3] were 1.35, -0.328 and -0.069, respectively.

For the substance Avaren (Actinomycete K97), the “glycan array binding signal (z-score)” value in [4] is -0.139.

With MpAFP RI GFP (Marinomonas primoryensis), the “glycan array binding signal (z-score)” value in test [5] was -0.022; in [6], -0.489; in test [7] it was -0.439.

Regarding 6RG (Lolium perenne), B9U140, the “glycan array binding signal (z-score)” value in [8] is -0.169.

For the substance Siglec-8 (Homo sapiens), Q9NYZ4, the entries for the “glycan array binding signal (z-score)” value in [9] (mutation: R125K) and in test [7] (mutation: R125K) were -0.346 and -0.119, respectively.

In the case of CHI3L1 (Homo sapiens), P36222, the figures for the “glycan array binding signal (z-score)” value in test [4], in test [9] and in test [10] were -0.064, -0.12 and -0.124, respectively.

With Aggrecan (Rattus norvegicus), NP_071526, the “glycan array binding signal (z-score)” value in test [5] is -0.131.
